# Screens (PubChem BioAssay)
# In the library only some 5.7% were active in any assay of this set; here they are far more common.
# HT1080 IDH1KD tx: kills HT-1080 cells with IDH1 knockdown | Potency, µM (titrated, usually from 46.1 µM), without a hit: at the highest dose activity, negative = toxicity, most hits filed as cytotoxic | actives 2% (n = 360,000) | HT-1080 IDH1 knockdown viability, ATP luminescence, 48 h | AID 686971;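 further: 0% = DMSO wells and -100% = cell-free medium wells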
#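 Viability of IDH1-knockdown HT-1080 fibrosarcoma cells was assessed by CellTiter-Glo after 48 h at 37 °C with titrated compound; concentration-effect curves were classified by fit quality and response size.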
# KB-3-1 cytotox: kills parental KB-3-1 adenocarcinoma cells. KB-3-1 viability, CellTiter-Glo ATP luminescence, 72 h. Potency, µM (doses to about 46.1 µM), actives largely listed as cytotoxic. actives 1.4% (n = 400,000); further: nearly all actives have a fitted effect of over 60% in size
#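 72 h, 37 °C compound treatment of KB-3-1 parental cells; CellTiter-Glo added, 10 min, luminescence read. Data corrected against DMSO-only plates and normalized before curve fitting.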
# HT1080-NT tox: kills 2HG-producing HT-1080-NT fibrosarcoma cells; HT-1080-NT fibrosarcoma viability, CellTiter-Glo ATP luminescence, 48 h; Potency, µM (highest dose often 46.1 µM), for the others: top-dose activity, negative = less viability, hits mostly cytotoxic; actives 1.6% (n = 360,000); AID 686970;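 further: NT is the 2HG producing partner of a matched IDH1 knockdown line; 0% = DMSO-treated cells and -100% = media-only wells without cells; nearly all actives have a fitted effect of over 55% in size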
#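 HT-1080-NT fibrosarcoma cells (2HG-overproducing), 750 cells/well in RPMI with 5% FBS, dosed after 2 h and incubated 48 h at 37C. CellTiter-Glo luminescence normalized to DMSO and no-cell wells; concentration-response curves fitted and classed.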
# KB-V1 cytotox: KB-V1 MDR subline cytotoxicity. KB-V1 MDR cells viability, CellTiter-Glo, 72 h. actives 3.4% (n = 400,000). Potency, µM (series often up to 46.1 µM), usual class: cytotoxic; further: nearly all actives have a fitted effect of over 60% in size
#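 Compound-treated KB-V1 multidrug-resistant cells, 72 h, 37 degrees C; viability by CellTiter-Glo. Fitted qHTS curves give the values.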
# The depositor's hits bear a star; i = inactive; ? = inconclusive; / = no result given. The call rests on the fitted dose curve; in most records, active means well fitted curve in the direction sought with a large enough effect; inconclusive means small, poorly fitted or top-dose-only effect, or another doubt; inactive means no such curve, though single readings can be large; an effect the other way counts as inactive or inconclusive. Unless noted, on the % scale 0 is the no-effect control and ±100 the full control effect; potency means the concentration at half of the fitted maximal effect.
SMILES,HT1080 IDH1KD tx,KB-3-1 cytotox,HT1080-NT tox,KB-V1 cytotox
Cc1nn(Cc2cccc(F)c2)c(C)c1NC(=O)c1c([N+](=O)[O-])c(C)nn1C,19.1%,i,2.0%,i
CN1/C(=C\C=[N+](C)c2ccccc2)C(C)(C)c2ccccc21,?,3.26µM*,7.08µM*,i
Cn1ccnc1SCC(=O)Nc1cccc(C(F)(F)F)c1,17.0%,i,-7.4%,i
CC1CCC(Nc2nc3c(-c4ccc(Cl)cc4)nnn3c3ccccc23)CC1 (configuration not stated),/,i,/,i
COc1ccc(NC(=O)c2ccc(NCCCN3CCOCC3)c([N+](=O)[O-])c2)cc1,0.2%,?,4.2%,9.2µM*
Cc1ccc(C(=O)Nc2ccc(-c3nc4ccccc4[nH]3)cc2)cc1Br,/,i,/,i
Cc1ccc(C)c(OCC(=O)NC2CCCCCC2)c1,-23.9%,i,-11.7%,13µM*
CC(C)N(C)C1CCN(S(=O)(=O)c2ccc3[nH]c(=O)ccc3c2)CC1,/,i,/,i
Cc1cc(NC(=O)Cn2c(=O)n(Cc3ccccc3)c(=O)c3ccccc32)no1,3.7%,i,-0.5%,7.31µM*
COc1ccc(N2CCN(C(=O)Cc3ccc(Br)cc3)CC2)cc1,-0.9%,i,-8.0%,20.6µM*
COc1ccccc1C1CN=NC12CCCc1ccccc1C2=O (configuration not stated),-14.6%,i,-21.6%,?
Cc1sc2ccccc2[n+]1CCCC[n+]1c(C)sc2ccccc21,/,i,/,i
Cn1c(SCC(=O)Nc2ccccc2-c2ccccc2)nnc1-c1ccco1,0.6%,i,-1.9%,18.4µM*
CC1CCCC=CC2CC(OC(=O)CN(C)C)CC2C(O)C=CC(=O)O1 (configuration not stated),0.0291µM*,0.0082µM*,?,?
COc1cccc2c1O/C(=N\O)C(C(=O)Nc1ccc(C)cc1)C2 (configuration not stated),14.6µM*,4.11µM*,?,i
COc1cc(NC(=O)Nc2cccc(Cl)c2)c(OC)cc1NC(=O)CN1CCCCC1,20.6µM*,?,?,?
CCC(C)NC(=O)CSc1nc2c(sc3ccccc32)c(=O)n1CCCN1CCOCC1 (configuration not stated),-5.3%,i,-8.6%,i
CCOc1ccc(CCN2C(=S)N([C@@H](Cc3ccc(O)cc3)CN3CCC[C@@H]3CN3C(=S)NC[C@@H]3Cc3ccc(O)cc3)C[C@@H]2Cc2ccc(O)cc2)cc1,20.6µM*,?,25.9µM*,i
O=C(CSc1nc(-c2cccs2)cc(C(F)(F)F)n1)Nc1cc(OCC(F)(F)C(F)F)cc([N+](=O)[O-])c1,?,?,?,16.4µM*
COc1cc2c(cc1OC)CN(CC(=O)Nc1ccc(S(=O)(=O)N(C)C)cc1)CC2,-7.7%,i,-1.4%,?
Cc1[nH]c2ccccc2c1C1(O)C(=O)N(Cc2ccccc2)c2ccc(Br)cc21 (configuration not stated),/,i,/,i
CCCc1cnc(NCCNCC(O)COc2ccc(Cl)c(Cl)c2)nc1 (configuration not stated),20.6µM*,i,18.4µM*,?
CCOc1ccccc1NC(=S)NC(=O)CCCOc1ccc(Cl)cc1Cl,?,i,11.2µM*,i
Cc1cccc(CN2CCc3c([nH]c4ccccc34)C2)c1,-24.9%,i,-23.0%,?
CCCn1c(=N)n(CC(=O)c2ccc([N+](=O)[O-])cc2)c2ccccc21,-17.5%,?,-17.1%,?
SMILES,HT1080 IDH1KD tx,KB-3-1 cytotox,HT1080-NT tox,KB-V1 cytotox
Cc1cc(C)cc(NC(=O)CC(C)n2nc(C)cc2C)c1 (configuration not stated),/,i,/,i
CCN(CC)c1ccc(/C=N/NC(=O)c2nnn(-c3nonc3N)c2C(C)C)c(O)c1,1.3µM*,1.3µM*,?,i
C/C(=N/Nc1nc(C)cc(-c2ccccc2)n1)c1ccco1,?,i,-6.2%,16.4µM*
S=c1nc(C2CCCCC2)[nH][nH]1,6.31µM*,i,11.2µM*,i
CCOc1ccccc1C(=O)Nc1cc2c(cc1N1CCCCC1)n(C)c(=O)n2C,/,i,/,?
COc1ccc(C)cc1NC(=O)Cn1c(=O)ccc2cc(S(=O)(=O)N3CCC(C)CC3)ccc21,/,i,/,i
Cc1cccc(NC(=O)Cn2c(=O)n(Cc3ccccc3)c(=O)c3oc4ccccc4c32)c1C,/,i,/,i
O=C(Cc1csc(Nc2nc(=S)[nH]c3ccccc23)n1)NCc1cccc(Cl)c1,?,i,-13.2%,?
